Results reported in PubChem BioAssay AID485314 (National Center for Advancing Translational Sciences (NCATS), 2010).
Values joined by “and” are separate entries in the source; they are usually repeats but may differ in a detail not shown here. Equal entries are not always repeated. About 4,500 (1.3%) of roughly 340,000 compounds were called active. Not shown: some 5% with an inconclusive outcome. The sample holds actives, similar compounds and a random draw of the others, so the mix is not that of the screen. Calls follow the shape of the dose curve; as a rule, active = well fitted inhibition curve with a large enough effect; inconclusive = small, poorly fitted or top-dose-only effect, or another doubt; inactive = no such curve, though single readings can be large or run the other way.

target: DNA polymerase beta (Homo sapiens) (UniProt P06746); test: qHTS Assay for Inhibitors of DNA Polymerase Beta; settings: Pol beta primer extension/strand displacement, fluorescence kinetic; series mostly up to 114 µM; activity change, negative = inhibition: at the top concentration
How it was run: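 Homogeneous kinetic assay of primer extension and strand displacement by 10 nM Pol beta, preincubated 15 min at room temperature with compound before 50 nM substrate (final) was added. Read at 0 and 10 min; four-parameter Hill fit.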
% is scaled to controls: 0 for no effect and ±100 for the full control effect; potency is read from the fitted curve at half-maximal effect.

Activity change, negative = inhibition, inactive:
CCC(C)NC(=O)CSC1=Nc2ccccc2C2=NC(CCC(=O)NCc3ccco3)C(=O)N12 (stereo unspecified) 11.3%
COc1ccc2c(c1)Cc1sc(NC(=O)c3ccccc3Br)nc1-2 8.32%
O=C(CSc1nccn1Cc1ccc(F)cc1)NCc1ccccc1 2.98%
COc1cccc(NC(=O)Nc2ccc3c(c2)N(C)C(=O)c2ccccc2S3)c1 -11.2%
O=C(NC1CCCCC1)C1CCCN(S(=O)(=O)c2cccs2)C1 (stereo unspecified) 0.533%
COc1cc2c(C(=O)O)c(C)n(C)c2c2ccccc12 27.9%
CN(C)CCNC(=O)c1[nH]nc2c1CCc1ccccc1-2 4.83%
CCCS(=O)(=O)N1CCC(n2c(C(F)(F)F)nc3cccnc32)CC1 33.3%
CSCCC(NC(=O)c1ccco1)C(=O)OCC(=O)Nc1ncc(Cl)c(C)c1Cl (stereo unspecified) -18%
COCCCNC(=O)c1ccc(NC(=O)c2nsc3ccccc23)cc1 -0.898%
COc1cccc(OCc2nnc3n2N=C(c2ccccc2)C(CC(=O)O)S3)c1 (stereo unspecified) 1.71%
Cc1ccccc1NC(=O)CN1C(=O)C(C)(C)c2ccccc21 -11%
Cc1ccc(-c2nnc(SCC(=O)NCc3ccccc3)nc2-c2ccc(C)cc2)cc1 -19.3%
CCOc1cccc(NC(=O)CSc2ncc(-c3ccc(Cl)cc3)[nH]2)c1 -0.737%
Cc1ccc(-c2nc3ccccn3c2Nc2c(C)cccc2C)o1 26.6%
O=C(C1CCC(Cn2c(=O)c3sccc3n(Cc3ccccc3F)c2=O)CC1)N1CCCCC1 (stereo unspecified) -0.425%
CCCCn1c(CNC(=O)C23CC4CC(CC(C4)C2)C3)nnc1SCC(=O)Nc1ccc(C)cc1 -23.9%
Cc1cc(F)ccc1NS(=O)(=O)c1ccc(-n2cccn2)cc1 1.11%
CCC(C)Nc1oc(-c2ccc(COc3ccc(Cl)cc3)o2)nc1C#N (stereo unspecified) -4.08%
O=C(NNC(=O)c1cc2c(s1)CCCC2)c1ccccc1 -1.77%
Cc1ccccc1C(=O)Nc1nnc(S(=O)(=O)N(C)c2ccc(Cl)cc2)s1 7.24%
COc1ccc(N2CCN(C(=O)C3CCN(S(=O)(=O)c4ccc(C)cc4)CC3)CC2)cc1 0.247%
CC(C)(C)OC(=O)NNc1c2ccccc2nc2ccccc12 23.7%
COc1cc2nc(NCC(C)c3ccccc3)n3nc(-c4ccccc4)nc3c2cc1OC (stereo unspecified) 33.3%
CC(=O)Nc1ccc(S(=O)(=O)N2CCN(c3ccccc3)CC2)cc1 10.6%
O=c1oc(-c2ccco2)nc2sc3c(c12)CCCCC3 3.53%
CCc1cccc(C)c1NC(=O)CSc1nnc(-c2ccco2)n1N 0.0582%
CN(Cc1ccccc1)c1ncnc2onc(-c3ccc(F)cc3)c12 -27%
Cc1cccc(Cn2c(CN3CCC(C(=O)NCc4ccccc4Cl)CC3)cc3ccccc32)c1 -1.55%
COc1ccc(CNC(=O)c2cc3c(-c4ccccc4F)nn(C)c3s2)c(OC)c1 1.71%
CCOC(=O)c1ccc(N2C(=O)c3n[nH]c(C)c3C2c2ccc(O)c(OC)c2)cc1 (stereo unspecified) 6.08%
COc1ccc(C(=O)NNC(=S)NC(=O)c2ccccc2)cc1 0.641%
COc1ccc(C2(Nc3cccc(F)c3)C(=O)c3ccccc3C2=O)cc1 9.84%
CC(C)c1ccc(OCC(=O)N(Cc2ccc(N(C)C)cc2)C2CCS(=O)(=O)C2)cc1 (stereo unspecified) -25%
Cc1ccc(OCC(=O)Nc2ccc(Cl)c(-c3nc4ccccc4[nH]3)c2)cc1C 7.96%
C/C(=N\Nc1ncc(Cl)cc1Cl)c1ccc(S(=O)(=O)NCc2ccco2)cc1 13.7%
CCN(CC)c1ccc(NS(=O)(=O)c2cc(-c3cc(C)no3)ccc2C)c(C)c1 7.48%
COc1ccc(C2Sc3ccccc3NC3=C2C(=O)c2ccccc23)c(OC)c1OC (stereo unspecified) -10.1%
O=C(CSc1nc2ccccc2nc1Cc1ccccc1)N1CCCCC1 -23.8%
O=C(Nc1cccc(Cl)c1)c1csnn1 -3.01%
COc1ccc(C(=O)/C=C/c2ccc(OC3CSC3)cc2)cc1 -23.2%
COc1cc(C(=O)NCCS(=O)(=O)N2CCN(c3ccccc3)CC2)cc(OC)c1OC -21%
CC(C)(C)c1ccc(C(=O)N2CCC(c3nc(-c4ccc(S(=O)(=O)N5CCCC5)cc4)no3)CC2)cc1 4.4%
CC1CCN(S(=O)(=O)c2ccc(NC(=O)C3CC(=O)N(c4ccccc4)C3)cc2)CC1 (stereo unspecified) -23.6%
O=[N+]([O-])c1cc(-c2nc(-c3ccccc3)no2)ccc1NCc1ccco1 1.56%
CCc1ccccc1N(C)C(=O)C1CCCN(c2ncnc3onc(-c4ccc(F)cc4)c23)C1 (stereo unspecified) -20.2%
CCOC(=O)CCCNC(=O)COC(=O)/C=C/c1ccc2c(c1)OCO2 3.45%
Cc1c(CCNC(=O)c2ccc(C(F)(F)F)cc2)sc2nc(-c3ccc(F)cc3)nn12 -1.1%
CNc1ccc(-c2nc(-c3ccco3)no2)cc1[N+](=O)[O-] 10.7%
CCOc1ccc2[nH]c(=O)c(CN(CCCO)S(=O)(=O)c3ccc(F)cc3)cc2c1 8.93%

Potency, active:
O=C(NC(=O)c1ccc(Cl)c(Cl)c1)OC1CCS(=O)(=O)C1 (stereo unspecified) 89.1 µM
CC(C)c1ccc2c(c1)c(SC(C)(C)C)c(CC(C)(C)C(=O)O)n2Cc1ccc(Cl)cc1 50.1 µM and 31.6 µM
O=C1CSC(=S)N1/N=C/c1ccc(O)c([N+](=O)[O-])c1 17.8 µM
O=C(CN1CCN(S(=O)(=O)/C=C/c2ccccc2)CC1)NC(=O)NCc1ccco1 25.1 µM
Clc1ccc(CSc2nncn3c2cc2occc23)cc1 31.6 µM
Cn1ccc(=Nc2ccc(NC(=O)c3ccc(N=c4ccn(C)c5ccc([N+](=O)[O-])cc45)cc3)cc2)cc1 0.355 µM
COc1ccc(OCC(=O)Nc2nnc(-c3ccco3)s2)cc1 17.8 µM
CC(C)c1ccc(NC(=O)Cn2nnc(C(=O)NCCc3ccccc3)c2N)cc1 7.94 µM
CCC1=C/C(=C\c2ccc3c(c2)OCO3)C(=O)S1 14.1 µM
N#Cc1c(N2CCCCC2)nc(N)c2c(N)nc(SCC(=O)O)cc12 35.5 µM
Cc1cc(C)c2nc3nc(C)cc(C)c3c(N)c2c1 39.8 µM
